KCNQ2 pot = potentiators of rat KCNQ2 potassium channel; 310,000 compounds, 0.54% hits; CHO-K1 KCNQ2, FluxOR thallium flux fluorescence; stronger effect = higher value; B-score at 10 µM; O88943;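 active = fluorescence ratio B-score at least 3 SD of library B-scores, with initial fluorescence B-score within 3 of them, cut at about 5.3 in these data; same plate scores as AID 2156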;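 note: B-score of peak minus minimum over baseline fluorescence ratio after K+ and Tl+ stimulus; positive B-score means potentiation of KCNQ2 with more thallium influx and brighter signal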
KCNQ2 inh = blocks the rat KCNQ2 potassium channel; B-score at 10 µM; AID 2156; 310,000 compounds, 1.1% hits; CHO-K1 KCNQ2, FluxOR thallium flux, 20 min; stronger effect = lower value;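 active = fluorescence ratio B-score at most minus 3 library SDs, with starting brightness B-score within 2 library SDs, cut at about -5.5 in these data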
Kir21 conf inh = confirmation of mouse Kir2.1 potassium channel inhibitors; shares compounds with KCNQ2 pot; Kir2.1-expressing cells, FluxOR thallium flux fluorescence; stronger effect = lower value; Tl flux remaining, % of negative control (stronger effect = lower value), % at 10 µM; 2,300 compounds, 41% hits;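 active = Primary-screen hit whose thallium flux fell at least 3 control SD below untreated wells in both duplicates, with normal baseline fluorescence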
HEK293 Tl flux = parental HEK293 activity in Kir2.1 inhibitor counter-screen; parental HEK293 cells, FluxOR thallium flux fluorescence; 0% = unstimulated blank wells; FluxOR signal as % of negative control (100 = no effect), % at 10 µM; AID 2105; shares compounds with KCNQ2 pot; 2,300 compounds, 19% hits;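 active = dye signal at least 3 control SD above or below untreated wells in both duplicates, raw fluorescence within 3, either direction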;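 note: percent is based on the flux ratio of peak minus minimum fluorescence over baseline F0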
CHO-K1 Tl ctr = parental CHO-K1 activity in KCNQ2 potentiator counter-screen | shares compounds with KCNQ2 pot | parental CHO-K1 cells, FluxOR thallium flux fluorescence; zero = vehicle mean+3SD, 100% = vehicle-minus-blank window | activity increase over 3SD of controls, % at 10 µM | 1,200 compounds, 43% hits;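 active = signal rise of at least 3 SD above the untreated control mean, in both duplicate wells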;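 note: counter screen of KCNQ2 potentiator hits so any rise reflects channel-independent effects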
KCNQ1 sel pot = human KCNQ1 counter-target activity of KCNQ2 potentiators; AID 2283; CHO KCNQ1 stable, FluxOR thallium flux fluorescence; beyond 3SD, as % of vehicle-control signal; 1,200 compounds, 28% hits; shares compounds with KCNQ2 pot; activation over 3SD threshold, % at 10 µM;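 active = fluorescence ratio rise of at least 3 SD of vehicle wells above their mean, in both replicate wells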
KCNQ2 pot confirm = confirmation of rat KCNQ2 potassium channel potentiators | CHO-KCNQ2 cells, FluxOR thallium flux fluorescence | shares compounds with KCNQ2 pot | 1,200 compounds, 68% hits | potentiation, less the hit threshold, % at 10 µM;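 active = fluorescence ratio rising 3 SD or more over the vehicle control mean in both replicates, plus primary screen hit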;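 note: peak minus minimum thallium fluorescence divided by baseline after K/Tl stimulus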
Kir2-1 sel = mouse Kir2.1 off-target activity of KCNQ2 potentiators | shares compounds with KCNQ2 pot | HEK293 Kir2.1, FluxOR thallium flux fluorescence | activity over 3SD threshold, % at 10 µM | AID 2345 | 1,200 compounds, 2% hits;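 active = fluorescence ratio rise of at least 3 SD above the vehicle-control mean, seen in both replicates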
KCNQ2 W236L MoA = rat KCNQ2 W236L mutant potentiation by KCNQ2 potentiators. shares compounds with KCNQ2 pot. CHO KCNQ2-W236L, automated patch clamp current. current increase over 3SD of negative controls (%), stronger effect = higher value, % at 25 µM. 940 compounds, 10% hits;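 active = current increase at least 3 SD of the untreated controls above them in both duplicate recordings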
Target sequence (O88943 whole entry W236L, looked up): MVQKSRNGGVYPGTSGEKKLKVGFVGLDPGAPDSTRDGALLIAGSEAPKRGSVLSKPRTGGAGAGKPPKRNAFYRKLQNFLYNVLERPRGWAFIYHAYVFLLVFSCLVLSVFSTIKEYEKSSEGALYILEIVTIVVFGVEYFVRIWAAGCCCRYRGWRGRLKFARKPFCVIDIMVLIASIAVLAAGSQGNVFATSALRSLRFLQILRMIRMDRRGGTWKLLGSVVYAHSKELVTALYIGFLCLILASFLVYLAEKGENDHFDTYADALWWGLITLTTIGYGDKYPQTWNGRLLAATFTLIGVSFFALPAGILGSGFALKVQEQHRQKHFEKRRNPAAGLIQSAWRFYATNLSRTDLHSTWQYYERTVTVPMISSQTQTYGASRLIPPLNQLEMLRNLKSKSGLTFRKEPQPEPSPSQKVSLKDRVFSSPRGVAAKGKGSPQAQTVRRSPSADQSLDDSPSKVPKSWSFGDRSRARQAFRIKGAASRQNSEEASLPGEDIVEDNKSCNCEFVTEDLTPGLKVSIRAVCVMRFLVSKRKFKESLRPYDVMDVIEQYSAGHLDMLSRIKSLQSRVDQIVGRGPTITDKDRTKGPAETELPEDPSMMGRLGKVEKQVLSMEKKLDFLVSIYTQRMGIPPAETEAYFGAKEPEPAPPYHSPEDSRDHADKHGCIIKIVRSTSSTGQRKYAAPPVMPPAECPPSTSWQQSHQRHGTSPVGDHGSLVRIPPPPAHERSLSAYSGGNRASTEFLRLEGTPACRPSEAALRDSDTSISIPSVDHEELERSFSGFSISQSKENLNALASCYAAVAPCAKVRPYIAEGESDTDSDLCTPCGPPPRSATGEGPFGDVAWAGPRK
Each line names hits and unclear results; the compound was inactive in the other large screens (follow-up assays come after a bar, where shown). An excerpt weighted towards active compounds, which were near 1.6% of everything screened.

Cc1c(CCOC(=O)c2cc([N+](=O)[O-])cc([N+](=O)[O-])c2)sc[n+]1CC(=O)c1ccccc1	none
CCOC(=O)CSc1nc2sc(C)c(C)c2c(=O)[nH]1	none
COc1ccc(OC)c(NC(=O)Nc2c(O)ccc3ccccc23)c1	KCNQ2 pot 7.8 | CHO-K1 Tl ctr inactive | KCNQ1 sel pot inactive | KCNQ2 pot confirm inactive | Kir2-1 sel inactive
O=C1OC(c2ccccc2)=C/C1=C/N1CCCCC1	none (no result: KCNQ2 pot)
CCN(Cc1ccccc1)C(=O)c1cc2c(OC)c(OC)c(OC)cc2[nH]1	none (no result: KCNQ2 pot)
Cc1ccc(C)c(OCC(=O)Nc2ccc(C(=O)O)cc2NC(=O)COc2cc(C)ccc2C)c1	none
CCN(CC)C(=O)NCc1c(C)cc(C)cc1C	none (no result: KCNQ2 pot)
OCCNCc1cccc(OCc2ccc(Cl)cc2)c1	none | Kir21 conf inh inactive | HEK293 Tl flux inactive
CN(NS(=O)(=O)c1ccc(Cl)cc1)c1ncc(C(F)(F)F)cc1Cl	none | Kir21 conf inh 57.5% | HEK293 Tl flux inactive
O=C(COC(=O)C1CCC(N2C(=O)C3C4CCC(C4)C3C2=O)CC1)c1ccc(F)cc1 (stereo not given)	none (no result: KCNQ2 pot)
COc1ccc(CCC(=O)N2CCCSC2=Nc2ccc(C(C)=O)cc2)cc1	none (no result: KCNQ2 pot)
COc1cc(C(=O)OCC(=O)c2c(N)n(C)c(=O)n(C)c2=O)ccc1OCCC(C)C	none (no result: KCNQ2 pot)
COc1ccc(CCNC(=O)CN2C(=O)NC(C)(c3ccc([N+](=O)[O-])cc3)C2=O)cc1 (stereo not given)	none
NC(=O)c1ccc(Cc2ncc(C(F)(F)F)cc2Cl)s1	none (no result: KCNQ2 pot)
CCOc1ccc(NC(=O)Cc2ccc(NC3=NC4CS(=O)(=O)CC4S3)cc2)cc1 (stereo not given)	KCNQ2 pot 17.3 | Kir21 conf inh inactive | HEK293 Tl flux inactive | CHO-K1 Tl ctr 8.6 | KCNQ1 sel pot inactive | KCNQ2 pot confirm inactive | Kir2-1 sel inactive
O=C(NC(=S)N1CCc2ccccc21)c1ccc(Br)o1	KCNQ2 pot 9.81 | Kir21 conf inh inactive | HEK293 Tl flux 399.0% | CHO-K1 Tl ctr inactive | KCNQ1 sel pot 47.9 | KCNQ2 pot confirm 75.4 | Kir2-1 sel inactive | KCNQ2 W236L MoA inactive
COc1cc(CC(=O)N(C)CC(=O)Nc2ccc(Cl)c(C(F)(F)F)c2)cc(OC)c1OC	none
COc1ccc(CNC(=O)C2CCN(S(=O)(=O)c3cccc4nonc34)CC2)cc1	none
CCOC(=O)c1ccc2c(c1)n(CC)c(/C=C/N(C)c1ccccc1)[n+]2CC	none (no result: KCNQ2 pot)
CC[n+]1c(/C=C/N(C)c2ccccc2)n(-c2ccccc2)c2ccc(-c3nc4ccccc4s3)cc21	KCNQ2 inh -16 | Kir21 conf inh inactive | HEK293 Tl flux inactive
N#CCc1c(C#N)c(N)nc(Nc2ccccc2)c1C#N	none
COc1ccc(C)cc1NS(=O)(=O)c1ccc(NS(=O)(=O)c2ccc(NC(C)=O)cc2)cc1	none
COC(=O)/C=C1\OC(c2ccccc2)=CC1=O	KCNQ2 inh -13 | Kir21 conf inh 54% | HEK293 Tl flux 66%
O=C(CC1C(=O)NCCN1Cc1cccc(C(F)(F)F)c1)NCCc1cnccn1 (stereo not given)	none
COc1ccc(/C(O)=C2\C(=O)C(=O)N(c3cc(C)on3)C2c2cccc(OC)c2OC)cc1C (stereo not given)	none
CN(C)CCNC(=O)c1cc2c(s1)-c1ccc(Cl)cc1SC2	KCNQ2 inh -7.6 | Kir21 conf inh inactive | HEK293 Tl flux inactive
S=C(NCc1ccccc1)Nc1nccs1	KCNQ2 pot 9 | Kir21 conf inh inactive | HEK293 Tl flux inactive | CHO-K1 Tl ctr 26 | KCNQ1 sel pot inactive | KCNQ2 pot confirm inactive | Kir2-1 sel inactive
CCOc1ccc2oc(C(=O)N3CC(C)OC(C)C3)c(C)c2c1 (stereo not given)	none
COc1ccc(-n2c(C)cc(/C=C3\SC(=S)NC3=O)c2C)cc1	none (no result: KCNQ2 pot)
CC1=C(C(=O)Nc2ccc(C)cc2C)C(c2ccc(C)o2)NC(=S)N1 (stereo not given)	none (no result: KCNQ2 pot)
Clc1ccc(CSc2nncn2-c2ccccn2)cc1	none
CCOC(=O)N1C(=O)[C@](CC)(c2ccccc2)N1C(=O)OCC	none
CCN(CC)CC#CCC(C)(c1ccccc1)c1ccccc1	none (no result: KCNQ2 pot) | Kir21 conf inh inactive | HEK293 Tl flux inactive
COCCN(C(=O)COC(=O)CCOc1ccccc1C)c1c(N)n(Cc2ccccc2)c(=O)[nH]c1=O	none (no result: KCNQ2 pot)
O=C(COC(=O)Cc1c[nH]c2ccccc12)NC1CCCCC1	none | Kir21 conf inh 42% | HEK293 Tl flux inactive
CC12CCC(C/C1=N/O)C2(C)CBr (stereo not given)	none
CC(C)(C)OC(=O)N1CCC(CNC(=O)c2cccs2)CC1	none
CC1CC1C(=O)N1CCN(S(=O)(=O)c2cccc(F)c2)CC1 (stereo not given)	none (no result: KCNQ2 pot)
Cc1ccccc1OCCNc1cc(N2CCNCC2)ccc1[N+](=O)[O-]	none (no result: KCNQ2 pot) | Kir21 conf inh 35.5% | HEK293 Tl flux inactive
CCOC(=O)C1=NOC2C3CC(C12)C1C(=O)N(CCc2ccc(OC)c(OC)c2)C(=O)C31 (stereo not given)	none (no result: KCNQ2 pot)
O=c1c(Cl)c(Cl)cnn1Cc1nnc(-c2ccccc2Br)o1	KCNQ2 pot 5.5 | Kir21 conf inh inactive | HEK293 Tl flux inactive | CHO-K1 Tl ctr 41 | KCNQ1 sel pot inactive | KCNQ2 pot confirm 12 | Kir2-1 sel inactive | KCNQ2 W236L MoA inactive
COc1ccc(CC(=O)NNC(=O)COc2ccc(Br)cc2C)cc1OC	none (no result: KCNQ2 pot)
COc1ccccc1NC(=O)C(=O)NNC(=O)COc1ccc2ccccc2c1	KCNQ2 pot 23 | Kir21 conf inh inactive | HEK293 Tl flux inactive | CHO-K1 Tl ctr 41 | KCNQ1 sel pot inactive | KCNQ2 pot confirm 28 | Kir2-1 sel inactive | KCNQ2 W236L MoA inactive
COc1ccccc1N1CCN(C(=O)c2oc3cc(C)c(C)cc3c2C)CC1	none (no result: KCNQ2 pot)
CCC(=O)N1c2ccc(C)cc2C2=NNC(=S)NC21O (stereo not given)	none
COc1ccc(NC(=O)C(=O)NNC(=O)COc2ccc(OC)cc2)cc1	none
COc1cc(CNc2ccc(NC(C)=O)cc2)ccc1OCc1ccccc1C	KCNQ2 pot 5.53 | Kir21 conf inh inactive | HEK293 Tl flux inactive | CHO-K1 Tl ctr inactive | KCNQ1 sel pot inactive | KCNQ2 pot confirm inactive | Kir2-1 sel inactive
CCCCCCCCC1=NCCc2c1[nH]c1ccccc21	none (no result: KCNQ2 pot) | Kir21 conf inh 20.0% | HEK293 Tl flux inactive

Bioassay records: PubChem, Johns Hopkins Ion Channel Center
